Laboratory results published in PubChem BioAssay AID1259325 (C. David Weaver Laboratory, Vanderbilt University, 2017).
Out of some 63,000 compounds screened, about 30 (0.05%) were called active. The rule behind the calls is not given here. These entries were drawn from the full list.

Biological target: G protein-activated inward rectifier potassium channel 2 (Homo sapiens) (UniProt P48051)
Assay: activators of human GIRK2 potassium channels (AID 1259325)
Details: HEK293-GIRK2 thallium flux, Thallos fluorescence, MPD

Chain of G protein-activated inward rectifier potassium channel 2 (Homo sapiens) (P48051 whole entry, looked up): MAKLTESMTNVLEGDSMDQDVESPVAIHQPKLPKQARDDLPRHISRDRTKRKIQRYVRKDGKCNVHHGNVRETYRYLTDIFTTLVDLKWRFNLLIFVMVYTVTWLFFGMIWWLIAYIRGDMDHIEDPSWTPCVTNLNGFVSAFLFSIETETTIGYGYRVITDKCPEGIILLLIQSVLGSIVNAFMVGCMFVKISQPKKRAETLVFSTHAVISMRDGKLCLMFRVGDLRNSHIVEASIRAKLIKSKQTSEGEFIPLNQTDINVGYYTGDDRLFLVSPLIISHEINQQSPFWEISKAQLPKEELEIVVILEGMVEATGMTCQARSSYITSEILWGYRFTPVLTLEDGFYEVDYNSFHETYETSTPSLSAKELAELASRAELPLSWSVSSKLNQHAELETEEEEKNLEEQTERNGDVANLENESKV

outcome, inactive:
COc1ccccc1N1CCN(CC(=O)N2CCN(S(C)(=O)=O)CC2)C1=O
COc1ccccc1NC(=O)CN1N=NC2C(=O)N(c3ccc(F)c(F)c3)C(=O)C21 (centres undefined)
CCOc1ccc(C2C(C(=O)c3sc(C)nc3C)=C(O)C(=O)N2CCCN(C)C)cc1 (centres undefined)
CN(C)C(CNC(=O)C1c2ccccc2Oc2ccccc21)c1cccn1C (centres undefined)
CCCN(C)c1nccn2c(=O)n(CC(=O)Nc3cccc(CC)c3)nc12
CCOC(=O)c1ccc(NC(=O)Cn2ccn(Cc3ccc(Cl)cc3)c(=O)c2=O)cc1
Cc1nc(C)c(-c2ccc(=O)n(CCNC(=O)C3CCN(S(C)(=O)=O)CC3)n2)s1
O=C(c1ccc2c(c1)OCO2)N1CCC(CSc2ccccn2)CC1
COc1ccc(S(=O)(=O)N2CCCOC2CNC(=O)C(=O)NCc2ccc(C)cc2)cc1OC (centres undefined)
Cn1c(=O)n(CCc2ccccc2)c(=O)c2c(N3CCN(C(=O)c4ccco4)CC3)ccnc21
COc1cccc(CSc2nc(C)c(CC(=O)NCc3cccs3)c(=O)[nH]2)c1
COc1ccc(NC(=O)CSc2nnc(C3CC(=O)N(c4ccc(C)cc4)C3)o2)cc1 (centres undefined)
O=C(O)CCC/C=C\C[C@@H]1C(/C=C/[C@@H](O)COc2cccc(C(F)(F)F)c2)[C@H](O)C[C@@H]1O (some centres undefined)
O=C(CSc1ccc(-c2nc(-c3ccccc3)no2)cn1)NCc1ccc2c(c1)OCO2
CCCNC(=O)Cn1nc2c(c1NC(=O)COc1ccccc1F)CSC2
O=C(COc1ccc(Cl)cc1)Nc1ccc(N2CCCCS2(=O)=O)cc1
O=C1CC(C(=O)Nc2ccccc2Cl)n2c(nc3ccccc32)N1 (centres undefined)
COCCNC(=O)c1[nH]c2ccccc2c1NC(=O)c1cccc(C)c1
COc1cc(/C=C2\Oc3c4c(cc(C)c3C2=O)OCN(C2CC2)C4)cc(OC)c1OC
CCc1ccc(NC(=O)NCCNc2cc(Nc3ccccn3)ncn2)cc1
Cc1cc(C)n(-c2cc(SCC(=O)N3CCCC3)ncn2)n1
COc1ccc(-c2ccc(C)c(NC(=O)c3cc4ccccc4oc3=O)c2)nn1
Cn1cccc(C(=O)Nc2ccc3c(c2)CCC(=O)N3)c1=O
O=C(CCn1c(=O)oc2ccc(Cl)cc21)N1CCN(c2ccccc2Cl)CC1
COc1cccc(OCc2nc3c(C)cccc3[nH]2)c1
CCC(C)c1ccc(Cn2c(CO)nc3ccccc32)cc1 (centres undefined)
CC(=O)c1cccc(NC(=O)CCCn2cnc(-c3ccc(F)cc3)cc2=O)c1
COCCn1c(SCc2nc(-c3ccc(Cl)cc3)no2)nc2cc3c(cc2c1=O)OCO3
CCOc1cc(C(=O)Nc2ccc3c(c2)N(C(C)=O)CCC3)cc(OCC)c1OCC
Cn1cnnc1SCc1cc(=O)c(OCC(=O)NCc2ccco2)co1
COC(=O)c1[nH]c(C)c(C(O)=C2C(=O)C(=O)N(CCCN(C)C)C2c2cccs2)c1C (centres undefined)
O=C(Nc1nc(-c2cc3ccccc3o2)cs1)c1ccc(S(=O)(=O)N2CCOCC2)cc1
Cc1ccnc(Nc2cc(NCCNC(=O)Nc3cccc(Cl)c3)ncn2)c1
COc1cccc(NC(=O)CSc2ncc(S(=O)(=O)c3ccc(Cl)cc3)c(=O)[nH]2)c1
O=S(=O)(Cc1nc(-c2cccc(Cl)c2)no1)c1ccccc1
O=S(=O)(c1ccccc1F)N(CCc1cccs1)Cc1ccoc1
COc1ccc(Nc2c(C(=O)N3CCCCC3)cnc3nc(C)ccc23)cc1OC
O=S(=O)(NCCC(O)c1ccoc1)c1ccc(F)c(Cl)c1 (centres undefined)
COC(=O)c1ccc2c(=O)n(CCC(=O)NCCN3CCCc4ccccc43)c(=S)[nH]c2c1
Cc1nc2sc(C)c(C)n2c(=O)c1NC(=O)c1ccccc1C(F)(F)F
COC(=O)Nc1nc2c(s1)CN(C(=O)c1cccc(C#N)c1)CC2
COc1cc(NC(=O)c2cnccn2)ccc1N1CCCC1=O
Cc1nn(-c2ccccc2)c(C)c1N1CCN(S(=O)(=O)c2cccs2)CC1
Cn1cccc1C(=O)N1CCN(Cc2nncn2-c2ccccc2F)CC1
Cc1cn2c3c(=O)n(C/C=C/c4ccccc4)c(=O)n(C)c3nc2n1-c1ccccc1O
CCCCN(C)C(=O)c1cc2c(=O)n3ccccc3nc2n1CCCOC
COc1ccc(OC)c(S(=O)(=O)NCC(c2ccc(F)cc2)N2CCOCC2)c1 (centres undefined)
CCOC(=O)c1cnn2ccc(NC(=O)c3cnn(-c4ccccc4)c3C)cc12
COc1ccc(C(O)CN2CCN(c3cccc(C)c3C)CC2)cc1 (centres undefined)
Cc1cc(NC(=O)C2CCN(C(=O)C3(c4ccccc4)CCOCC3)CC2)no1
COc1cccc(C(=O)Oc2ccc(/C=C/c3ccccn3)cc2)c1
Nc1cc2cc(Br)ccc2cn1
COc1ncccc1C(=O)NCCn1nc(C2CC2)n(-c2ccccc2)c1=O
CCc1cc2c(=O)n(Cc3ccco3)c(SCc3cc(=O)[nH][nH]3)nc2s1
Cc1cc(N2CCN(CCO)CC2)n2nc(C(F)(F)F)c(-c3ccc(Cl)cc3)c2n1
CCOc1ccc(N(C)S(=O)(=O)c2ccsc2C(=O)NCCC2=CCCCC2)cc1
CCC(=O)Nc1cc(-c2ccco2)nn1-c1nc2c(c(=O)[nH]1)CCC2
O=C(CCC(=O)N1CC(c2nc(-c3cccs3)no2)C1)c1ccccc1
Cc1ccc(Cl)c(-n2nnc(C(=O)Nc3ccccc3Cl)c2C)c1
O=C(NCC(=O)N1CCN(c2cc(-n3cccc3)ncn2)CC1)c1ccccc1
O=C(Nc1ccc2c(c1)OCO2)Nc1ccccc1NC(=O)c1ccccc1F
O=S(=O)(NC1CCN(c2ccc(-c3ccccc3Cl)nn2)CC1)c1cccs1
O=C(CN1CCN(c2ccccc2F)C1=O)Nc1ccc(OC(F)(F)F)cc1
CCOC(=O)N1CCc2c(sc(NC(=O)c3ccc(C)c(C)c3)c2-c2nc3ccccc3s2)C1
Cc1nnc(NC(=O)C2CCN(c3ccc(-c4ccco4)nn3)CC2)s1
Cc1cc(-c2ccccc2)nc2cc(-c3nc(-c4cccs4)no3)nn12
CCCCCNC(=O)c1sc(-c2nnn(-c3ccc(F)cc3)c2C)nc1C
Cc1ccc2[nH]c3c(=O)n(CC(=O)N4CCN(c5cccc(C(F)(F)F)c5)CC4)cnc3c2c1
COc1ccc(NCCN2N=C(C)C(C)n3c2nc2c3c(=O)n(C)c(=O)n2C)cc1 (centres undefined)
